Our source for the binding signal values is article PMC7862700, “An all-to-all approach to the identification of sequence-specific readers for epigenetic DNA modifications on cytosine”.

What all share (assay): DAPPL (digital affinity profiling via proximity ligation, sequencing); 10 mM Tris-HCl pH 7.5, 50 mM NaCl, 1 mM DTT, 4% glycerol, room temperature, 30 min; GST-TFs on glutathione beads, 16-mer random dsDNA library, 0.1% formaldehyde crosslink after washing; high values mean tight binding
The target in one assay is T1, ELK1 (Homo sapiens, UniProt P19419 1-428).
T1 sequence: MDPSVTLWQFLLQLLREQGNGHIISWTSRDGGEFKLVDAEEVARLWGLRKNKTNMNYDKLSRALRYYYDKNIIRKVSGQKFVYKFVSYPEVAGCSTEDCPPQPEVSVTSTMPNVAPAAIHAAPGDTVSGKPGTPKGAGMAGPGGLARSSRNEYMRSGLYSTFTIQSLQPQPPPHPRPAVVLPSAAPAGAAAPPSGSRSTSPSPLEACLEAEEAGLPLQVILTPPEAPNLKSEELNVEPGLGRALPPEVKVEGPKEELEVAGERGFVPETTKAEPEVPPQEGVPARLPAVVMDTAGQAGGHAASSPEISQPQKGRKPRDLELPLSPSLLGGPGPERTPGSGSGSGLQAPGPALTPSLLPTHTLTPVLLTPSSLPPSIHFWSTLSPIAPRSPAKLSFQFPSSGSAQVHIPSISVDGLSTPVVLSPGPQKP
The following applies: protein: recombinant; tags: N-terminal GST; dsDNA, one strand shown. In outline: (§1)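 Human transcription factors fused to GST were expressed in yeast, captured on glutathione beads, given DNA barcodes and pooled with a GST-only negative control. Pools were incubated with 200 nmole of a 16-mer random double-stranded DNA library in Tris/NaCl/DTT/glycerol buffer at room temperature for 30 min. They were then washed, crosslinked with 0.1% formaldehyde, proximity-ligated (BsaI/T4 ligase, 1 h, 37 °C), PCR-amplified and sequenced on an Illumina NextSeq500. Binding signal is each 6-mer's read frequency for a factor divided by its frequency for the GST control.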

For another assay, the target named is T2, GABPA (Homo sapiens, UniProt Q06546 1-454).
T2 sequence: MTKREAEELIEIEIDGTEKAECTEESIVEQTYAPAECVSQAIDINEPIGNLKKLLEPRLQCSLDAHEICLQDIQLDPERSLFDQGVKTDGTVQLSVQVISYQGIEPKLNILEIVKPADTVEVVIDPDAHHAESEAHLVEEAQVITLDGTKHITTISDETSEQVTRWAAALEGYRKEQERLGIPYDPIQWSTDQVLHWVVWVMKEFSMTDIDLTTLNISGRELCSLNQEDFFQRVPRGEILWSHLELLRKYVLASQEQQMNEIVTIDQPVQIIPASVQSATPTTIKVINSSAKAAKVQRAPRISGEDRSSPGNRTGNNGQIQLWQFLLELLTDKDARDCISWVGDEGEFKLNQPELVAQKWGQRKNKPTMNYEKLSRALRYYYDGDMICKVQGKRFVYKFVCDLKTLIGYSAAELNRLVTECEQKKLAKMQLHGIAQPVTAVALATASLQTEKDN
The following applies: protein: recombinant; tags: N-terminal GST; dsDNA, one strand shown. Put shortly: as §1

Another assay concerns the target T3, ERG (Homo sapiens, UniProt P11308 1-479).
T3 sequence: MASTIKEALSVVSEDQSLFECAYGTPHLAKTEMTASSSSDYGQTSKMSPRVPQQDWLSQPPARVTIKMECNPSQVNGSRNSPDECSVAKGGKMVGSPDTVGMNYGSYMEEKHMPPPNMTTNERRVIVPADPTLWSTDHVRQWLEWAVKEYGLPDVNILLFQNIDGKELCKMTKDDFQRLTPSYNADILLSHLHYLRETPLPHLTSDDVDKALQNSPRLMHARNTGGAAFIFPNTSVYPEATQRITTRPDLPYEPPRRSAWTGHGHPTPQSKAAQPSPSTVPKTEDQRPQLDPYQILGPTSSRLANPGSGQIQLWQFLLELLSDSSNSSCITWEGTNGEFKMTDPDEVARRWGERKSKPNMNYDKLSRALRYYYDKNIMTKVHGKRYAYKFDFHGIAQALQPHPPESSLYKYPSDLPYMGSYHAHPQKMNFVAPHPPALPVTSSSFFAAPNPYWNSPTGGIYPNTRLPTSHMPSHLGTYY
The following applies: protein: recombinant; tags: N-terminal GST; dsDNA, one strand shown. In outline:
as §1

The target of another assay is ELF1 (Homo sapiens, UniProt P32519 1-619). The following applies: protein: recombinant; tags: N-terminal GST; dsDNA, one strand shown. In outline: as §1
ELF1, sequence (P32519 whole entry): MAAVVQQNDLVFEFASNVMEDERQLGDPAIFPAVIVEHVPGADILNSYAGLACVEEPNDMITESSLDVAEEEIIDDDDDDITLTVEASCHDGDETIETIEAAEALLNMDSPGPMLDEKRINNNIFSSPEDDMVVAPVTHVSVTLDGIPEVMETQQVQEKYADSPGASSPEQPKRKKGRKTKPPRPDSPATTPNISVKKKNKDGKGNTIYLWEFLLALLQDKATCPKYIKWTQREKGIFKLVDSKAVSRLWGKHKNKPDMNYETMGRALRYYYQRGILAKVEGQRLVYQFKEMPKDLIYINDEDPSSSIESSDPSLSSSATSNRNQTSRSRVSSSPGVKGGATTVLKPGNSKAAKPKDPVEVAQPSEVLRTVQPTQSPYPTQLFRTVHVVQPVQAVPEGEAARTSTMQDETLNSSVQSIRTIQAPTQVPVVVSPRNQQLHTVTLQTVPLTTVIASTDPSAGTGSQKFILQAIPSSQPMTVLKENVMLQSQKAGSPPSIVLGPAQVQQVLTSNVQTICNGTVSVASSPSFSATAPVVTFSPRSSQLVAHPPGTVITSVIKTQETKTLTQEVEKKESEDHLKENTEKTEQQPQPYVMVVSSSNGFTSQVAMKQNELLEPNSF
In another assay the target is SPIB (Homo sapiens, UniProt Q01892 1-262). The following applies: protein: recombinant; tags: N-terminal GST; dsDNA, one strand shown. In outline: as §1
SPIB, sequence (Q01892 whole entry): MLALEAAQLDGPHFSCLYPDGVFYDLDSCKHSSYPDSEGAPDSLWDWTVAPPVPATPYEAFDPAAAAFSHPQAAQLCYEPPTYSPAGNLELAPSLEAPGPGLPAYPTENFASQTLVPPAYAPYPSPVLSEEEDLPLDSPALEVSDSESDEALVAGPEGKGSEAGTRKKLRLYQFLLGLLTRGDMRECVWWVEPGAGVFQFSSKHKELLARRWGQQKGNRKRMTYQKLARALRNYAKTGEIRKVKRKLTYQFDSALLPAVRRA
A further assay addresses HSF1 (Homo sapiens, UniProt Q00613 1-529). The following applies: protein: recombinant; tags: N-terminal GST; chain copies: 3; dsDNA, one strand shown. In outline: as §1
Another assay concerns the target T4, SPIC (Homo sapiens, UniProt Q8N5J4 1-248).
T4 sequence: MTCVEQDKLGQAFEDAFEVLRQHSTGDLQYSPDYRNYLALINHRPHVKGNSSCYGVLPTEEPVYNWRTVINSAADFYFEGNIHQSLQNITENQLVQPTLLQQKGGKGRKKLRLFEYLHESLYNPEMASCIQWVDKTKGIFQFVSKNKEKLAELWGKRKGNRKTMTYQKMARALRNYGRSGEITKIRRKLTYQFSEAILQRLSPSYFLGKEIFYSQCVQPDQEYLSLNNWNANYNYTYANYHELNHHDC
The following applies: protein: recombinant; tags: N-terminal GST; dsDNA, one strand shown. In outline: as §1

The next assay concerns the target T5, ELK4 (Homo sapiens, UniProt P28324-2 1-405).
T5 sequence: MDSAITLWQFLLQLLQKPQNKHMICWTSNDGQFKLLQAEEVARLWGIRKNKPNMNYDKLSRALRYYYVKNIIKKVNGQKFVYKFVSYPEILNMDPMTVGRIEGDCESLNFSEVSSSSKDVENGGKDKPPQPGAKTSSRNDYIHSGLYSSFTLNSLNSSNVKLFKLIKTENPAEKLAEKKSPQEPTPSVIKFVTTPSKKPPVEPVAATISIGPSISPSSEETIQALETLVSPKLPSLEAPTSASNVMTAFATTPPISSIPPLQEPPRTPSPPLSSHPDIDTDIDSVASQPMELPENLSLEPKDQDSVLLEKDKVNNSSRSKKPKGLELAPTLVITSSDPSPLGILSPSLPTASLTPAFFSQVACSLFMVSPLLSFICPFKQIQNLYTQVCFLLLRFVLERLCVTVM
The following applies: protein: recombinant; tags: N-terminal GST; dsDNA, one strand shown. Put shortly:
as §1

The next assay concerns the target T6, ETV3L (Homo sapiens, UniProt Q6ZN32 1-361).
T6 sequence: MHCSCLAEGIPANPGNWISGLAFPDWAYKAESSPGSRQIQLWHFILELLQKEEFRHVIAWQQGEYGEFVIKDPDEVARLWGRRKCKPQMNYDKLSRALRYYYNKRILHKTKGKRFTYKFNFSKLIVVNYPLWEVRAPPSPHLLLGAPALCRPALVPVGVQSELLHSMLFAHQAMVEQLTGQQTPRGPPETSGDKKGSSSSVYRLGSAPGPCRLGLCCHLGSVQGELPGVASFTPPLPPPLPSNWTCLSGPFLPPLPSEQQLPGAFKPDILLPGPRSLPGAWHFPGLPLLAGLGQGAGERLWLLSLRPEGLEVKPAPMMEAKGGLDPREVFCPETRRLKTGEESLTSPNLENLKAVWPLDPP
The following applies: protein: recombinant; tags: N-terminal GST; dsDNA, one strand shown. In outline: as §1

The target of the next assay is T7, ETV7 (Homo sapiens, UniProt Q9Y603 1-341).
T7 sequence: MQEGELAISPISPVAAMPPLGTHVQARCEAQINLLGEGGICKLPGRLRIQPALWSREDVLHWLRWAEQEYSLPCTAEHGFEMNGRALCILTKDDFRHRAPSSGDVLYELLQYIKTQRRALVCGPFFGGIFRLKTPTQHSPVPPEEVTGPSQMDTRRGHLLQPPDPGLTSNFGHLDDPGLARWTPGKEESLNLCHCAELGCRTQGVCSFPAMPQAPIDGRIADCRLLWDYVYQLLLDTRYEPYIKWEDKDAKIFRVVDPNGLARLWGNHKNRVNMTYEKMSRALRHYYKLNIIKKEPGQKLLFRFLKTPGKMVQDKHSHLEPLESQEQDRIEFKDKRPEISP
The following applies: protein: recombinant; tags: N-terminal GST; dsDNA, one strand shown. Put shortly:
as §1

Another assay concerns the target ETV6 (Homo sapiens, UniProt P41212 1-452). The following applies: protein: recombinant; tags: N-terminal GST; dsDNA, one strand shown. Put shortly: as §1

HSF1, sequence (Q00613 whole entry): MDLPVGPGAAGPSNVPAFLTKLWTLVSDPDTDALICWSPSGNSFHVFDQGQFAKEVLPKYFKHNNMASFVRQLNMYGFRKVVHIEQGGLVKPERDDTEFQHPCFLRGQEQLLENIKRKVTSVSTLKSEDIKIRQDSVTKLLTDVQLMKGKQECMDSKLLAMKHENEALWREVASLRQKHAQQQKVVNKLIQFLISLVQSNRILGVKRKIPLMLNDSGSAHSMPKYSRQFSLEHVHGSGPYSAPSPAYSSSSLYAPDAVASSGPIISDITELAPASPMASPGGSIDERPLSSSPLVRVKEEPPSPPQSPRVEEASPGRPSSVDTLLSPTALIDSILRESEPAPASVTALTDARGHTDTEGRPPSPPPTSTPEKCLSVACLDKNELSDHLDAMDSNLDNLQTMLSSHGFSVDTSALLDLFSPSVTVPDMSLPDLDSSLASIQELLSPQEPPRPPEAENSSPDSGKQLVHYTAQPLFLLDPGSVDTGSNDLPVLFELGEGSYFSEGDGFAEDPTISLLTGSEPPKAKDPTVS
ETV6, sequence (P41212 whole entry): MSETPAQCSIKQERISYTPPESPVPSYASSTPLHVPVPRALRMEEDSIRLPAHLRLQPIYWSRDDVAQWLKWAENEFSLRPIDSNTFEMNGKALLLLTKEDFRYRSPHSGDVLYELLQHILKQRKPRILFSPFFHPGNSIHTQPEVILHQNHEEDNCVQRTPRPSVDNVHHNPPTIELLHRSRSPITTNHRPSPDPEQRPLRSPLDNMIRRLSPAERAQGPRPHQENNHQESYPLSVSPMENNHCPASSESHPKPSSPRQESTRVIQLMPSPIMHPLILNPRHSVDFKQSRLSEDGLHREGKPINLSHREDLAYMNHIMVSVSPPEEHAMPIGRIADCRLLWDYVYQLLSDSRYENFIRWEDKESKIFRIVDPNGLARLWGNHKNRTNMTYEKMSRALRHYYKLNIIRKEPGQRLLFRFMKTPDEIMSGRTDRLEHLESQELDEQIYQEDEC

Take CACTAG: the binding signal in the assay with ELK1 was 1.04 fold enrichment (6-mer frequency, TF over GST control); with GABPA, 1.02 fold enrichment (6-mer frequency, TF over GST control); with ERG it was 1.04 fold enrichment (6-mer frequency, TF over GST control); with ELF1, 1.09 fold enrichment (6-mer frequency, TF over GST control); with SPIB, 1 fold enrichment (6-mer frequency, TF over GST control); with HSF1 it was 1.24 fold enrichment (6-mer frequency, TF over GST control). Moreover, the binding signal with SPIC is 1.05 fold enrichment (6-mer frequency, TF over GST control); with ELK4 it was 1.06 fold enrichment (6-mer frequency, TF over GST control); with ETV3L, 1.03 fold enrichment (6-mer frequency, TF over GST control); with ETV7, 1.01 fold enrichment (6-mer frequency, TF over GST control); with ETV6 it was 1.01 fold enrichment (6-mer frequency, TF over GST control).
